In PubChem BioAssay (NCI) one finds growth inhibition data, which are given here for 17 compounds.

Each structure is given as a SMILES string. The panel holds about 79,000 compounds, 15% with a hit somewhere; the sample as a whole holds those more often. Values without a mark were called inactive. Active and inactive are the calls of the source. Rule as the data show it: active = growth inhibition above about 70%; inactive = the rest.

Assay [1] can be described thus: NCI Yeast Anticancer Drug Screen. Data for the rad50 strain (AID 155).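 Also: 0% = growth of vehicle-only cultures of the same strain.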 Conditions: S. cerevisiae rad50 strain growth inhibition; at 50.0 µM; hits give high values. A digest of the protocol:
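Growth of the mutant yeast was measured after compound exposure and referenced to vehicle-treated cultures.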

Assay [2] is described as follows: NCI Yeast Anticancer Drug Screen. Data for the mec2-1 strain (AID 157). As to conditions: S. cerevisiae mec2-1 strain, at 50.0 µM, hits give high values. A digest of the protocol:
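Vehicle-treated cultures served as reference for growth inhibition of compound-exposed mec2-1 yeast.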

Assay [3] in a line: NCI Yeast Anticancer Drug Screen. Data for the sgs1 mgt1 strain (AID 161).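 Also: 0% = growth of cultures given vehicle only.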 As to conditions: S. cerevisiae sgs1 mgt1 strain, at 50.0 µM, hits give high values. A digest of the protocol: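 Mutant yeast exposed to compound; growth scored against vehicle-only wells.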
Assay [4] can be described thus: NCI Yeast Anticancer Drug Screen. Data for the cln2 rad14 strain (AID 165).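 Also: 0% = growth equal to vehicle treated cultures.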 As to conditions: S. cerevisiae cln2 rad14 strain, at 50.0 µM, hits give high values. The gist of the method:
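Each compound was tested on cln2 rad14 yeast. Inhibition of growth was calculated against vehicle-exposed controls.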

Assay [5] in a line: NCI Yeast Anticancer Drug Screen. Data for the bub3 strain (AID 167). Conditions: S. cerevisiae bub3 mutant strain, at 50.0 µM, hits give high values. The gist of the method: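 Whole-cell yeast assay. The mutant strain was incubated with compounds, and growth inhibition was determined by comparison with vehicle-treated cells.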
Assay [6] can be described thus: NCI Yeast Anticancer Drug Screen. Data for the mlh1 rad18 strain (AID 175). Conditions: S. cerevisiae mlh1 rad18 strain growth inhibition; at 50.0 µM; hits give high values. The gist of the method:
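Vehicle-treated cultures served as the reference for growth inhibition in a yeast strain carrying DNA damage repair alterations exposed to each compound.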

For `CN(C)CCN=C(N)N[N+](=O)[O-]`, the growth inhibition in assay [1] was 1.35%; in assay [2] it was 3.75%; in assay [3], -15.4%; in assay [4], -96.4%; in assay [5] it was 2.4%; in assay [6], -38%.

As for `O=C(COc1ccc(Cl)c(Cl)c1)Nc1ccc[n+](Cc2c(Cl)cccc2S(=O)(=O)F)c1`, the growth inhibition in assay [1] was 14.8%; in assay [2], 22.1%; in assay [3], -17.7%; in assay [4] it was 39.9%; in assay [5], -1.5%; in assay [6], 5.35%.

`CCOC(=O)C1(O)N=C(c2ccccc2)c2ccccc2-n2cccc21` (configuration not stated): the growth inhibition in assay [1] is -21.4%; in assay [2] it was -45.2%; in assay [3], -2.6%; in assay [4] it was -23.9%; in assay [5] it was 10.2%; in assay [6] it was -3.2%.

For `CCc1ccc(CCN2CCCCC2)nc1`, the growth inhibition in assay [1] is -24.6%; in assay [2], -21.4%; in assay [3], -21.4%; in assay [4] it was 6.75%; in assay [5], -15.5%; in assay [6], -1.6%.

As to `Cc1nnc2cc3ccccc3cn12`, the growth inhibition is 21% in assay [1]; 9.45% in assay [2]; 26.4% in assay [3]; 9.45% in assay [4]; 21.9% in assay [5]; 18.1% in assay [6].

Take `CC(NC1=NCCO1)c1ccccc1Cl` (configuration not stated): the growth inhibition in assay [1] is -8.85%; in assay [2] it was -29%; in assay [3], 5.45%; in assay [4] it was -27.9%; in assay [5] it was -12.9%; in assay [6], -48%.

As for `C/C=C/c1cc2n(c1)C(=O)c1cc(OC3OC(C)C(NC)C(C)(O)C3O)c(C)c(O)c1NC2O` (configuration not stated), the growth inhibition in assay [1] is 20.9%; in assay [2] it was 1.1%; in assay [3] it was 20.8%; in assay [4], 2.75%; in assay [5], 14.2%; in assay [6] it was -47.4%.

Regarding `C=CCN1CCC23c4c5ccc(O)c4OC2C(=NN=C2CCC4(O)C6Cc7ccc(O)c8c7C4(CCN6CC=C)C2O8)CCC3(O)C1C5` (configuration not stated), the growth inhibition in assay [1] is 3.4%; in assay [2], 2.5%; in assay [3] it was 10%; in assay [4] it was 27.4%; in assay [5], 2.1%; in assay [6], 32.2%.

As for `C=CCn1cc2c3c(cccc31)C1CC(C)CN(C)C1C2` (configuration not stated), the growth inhibition in assay [1] was 34.5%; in assay [2], 36%; in assay [3] it was 25%; in assay [4], 39.9%; in assay [5] it was 33.6%; in assay [6], 28.9%.

Take `CN(C(=O)Oc1ccccc1)c1ccc(S(=O)(=O)F)cc1`: the growth inhibition is 97.8% (active) in assay [1]; 98.7% (active) in assay [2]; 98.8% (active) in assay [3]; 96.4% (active) in assay [4]; 98.5% (active) in assay [5]; 98.7% (active) in assay [6].

For `COc1ccc2c(c1O)C13CCN(C)C(C2)C1CCC(O)C3` (configuration not stated), the growth inhibition is -16.4% in assay [1]; 2.95% in assay [2]; -11.8% in assay [3]; -11.8% in assay [4]; -1.7% in assay [5]; -20% in assay [6].

As for `Oc1ccc(C(O)C2CCCCN2)cc1O` (configuration not stated), the growth inhibition in assay [1] was -10.5%; in assay [2], -20.9%; in assay [3], -0.25%; in assay [4], -17.9%; in assay [5], -16.8%; in assay [6], -0.45%.

As to `O=S(=O)(c1ccccc1)N1C2CCCC21` (configuration not stated), the growth inhibition in assay [1] was 14.1%; in assay [2] it was 2.55%; in assay [3] it was 7.05%; in assay [4] it was -2.75%; in assay [5], 7.5%; in assay [6], -21.5%.

In the case of `NC(=O)c1ccc([As](=O)(O)O)cc1[N+](=O)[O-]`, the growth inhibition in assay [1] is -2%; in assay [2], 3.85%; in assay [3], 5.05%; in assay [4] it was -47.8%; in assay [5], -6.9%; in assay [6], -10.6%.

Regarding `C[N+](CCCl)(CCCl)Cc1cc([N+](=O)[O-])cc([N+](=O)[O-])c1`, the growth inhibition in assay [1] is -6.05%; in assay [2], -3.05%; in assay [3], 8.9%; in assay [4] it was -8.6%; in assay [5] it was -1.25%; in assay [6] it was 5.95%.

Turning to `CCOP(=O)(OCC)/C(C#N)=C/c1ccoc1`, the growth inhibition in assay [1] is -36%; in assay [2] it was -5.8%; in assay [3], -58.2%; in assay [4] it was -15.2%; in assay [5], -29.9%; in assay [6], -51%.

`COc1cc(CC(N)Cc2c[nH]c3ccccc23)cc(OC)c1OC` (configuration not stated): the growth inhibition was -5.2% in assay [1]; -5.8% in assay [2]; -4.85% in assay [3]; 24.6% in assay [4]; -25.3% in assay [5]; -3.35% in assay [6].
